# Assay results taken from PMC4336329 (PLoS ONE, 2015).
# The campaign covered roughly 310,000 compounds. About 2,200 (0.71%) showed an effect of 50% or more. The effect is printed as a negative number. Many of the other results were omitted from the sample, so strong results are more common in it than they were.
# Target: human ether-à-go-go-related gene (hERG) potassium channel (human, UniProt Q12809)
# Test: primary screen, population patch clamp on CHO cells stably expressing hERG; higher = less effect of the substance
# Experimental: Briefly, Chinese hamster ovary (CHO) cells stably expressing the hERG channel were dislodged from tissue culture flasks and dispensed into PPC plates. […] During the recording, background leak currents were estimated by a 100 ms step to -80 mV from an initial holding potential of -70 mV and subtracted from the subsequent current measurement. The campaign was conducted in two phases using slight differences in recording protocol. In the first phase, the initial voltage pulse used a 100 ms step to -30 mV from a holding potential of -70 mV, a 2 s conditioning step to +25 mV, and a 2 s test step to -30 mV. During the second phase of the screen, the potential during the conditioning step was raised to +45 mV. In both phases of the campaign, a secondary voltage pulse was applied using the same parameters as the second phase initial pulse. The initial and secondary pulses were applied in the absence of compound, and upon application of 1 μM and 10 μM test concentrations. Small molecule effects on hERG current density were quantified by […].
# Chain of human ether-à-go-go-related gene (hERG) potassium channel (Q12809 whole entry, looked up): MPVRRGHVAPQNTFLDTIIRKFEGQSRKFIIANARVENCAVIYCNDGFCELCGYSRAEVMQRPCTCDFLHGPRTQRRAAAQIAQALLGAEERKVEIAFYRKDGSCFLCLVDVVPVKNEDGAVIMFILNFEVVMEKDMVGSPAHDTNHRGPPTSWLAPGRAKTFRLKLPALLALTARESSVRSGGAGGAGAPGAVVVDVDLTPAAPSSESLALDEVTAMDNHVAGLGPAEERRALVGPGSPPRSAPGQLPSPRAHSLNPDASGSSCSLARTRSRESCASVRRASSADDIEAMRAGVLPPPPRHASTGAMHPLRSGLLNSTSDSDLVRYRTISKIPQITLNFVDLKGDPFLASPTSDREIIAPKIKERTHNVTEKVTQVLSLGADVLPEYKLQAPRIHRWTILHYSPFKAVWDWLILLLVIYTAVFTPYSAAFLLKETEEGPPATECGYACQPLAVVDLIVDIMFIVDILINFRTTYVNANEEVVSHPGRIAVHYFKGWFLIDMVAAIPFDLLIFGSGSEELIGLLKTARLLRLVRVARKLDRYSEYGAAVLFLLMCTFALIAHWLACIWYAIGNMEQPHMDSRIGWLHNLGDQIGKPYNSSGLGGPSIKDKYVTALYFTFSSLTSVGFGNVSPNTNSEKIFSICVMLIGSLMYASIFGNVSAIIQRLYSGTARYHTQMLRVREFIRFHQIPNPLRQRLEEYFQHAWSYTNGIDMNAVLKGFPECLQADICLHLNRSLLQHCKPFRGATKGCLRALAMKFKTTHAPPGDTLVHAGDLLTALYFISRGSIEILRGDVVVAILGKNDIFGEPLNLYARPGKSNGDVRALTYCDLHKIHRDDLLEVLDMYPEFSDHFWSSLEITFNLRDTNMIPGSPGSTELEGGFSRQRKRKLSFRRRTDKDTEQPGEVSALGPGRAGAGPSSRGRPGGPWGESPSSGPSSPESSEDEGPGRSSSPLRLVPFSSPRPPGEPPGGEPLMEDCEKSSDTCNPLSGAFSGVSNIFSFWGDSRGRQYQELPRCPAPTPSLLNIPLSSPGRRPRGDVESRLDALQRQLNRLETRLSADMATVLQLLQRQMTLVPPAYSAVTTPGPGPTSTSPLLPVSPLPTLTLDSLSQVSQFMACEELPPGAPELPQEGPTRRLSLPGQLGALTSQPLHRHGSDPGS
row,SMILES,"hERG current change (%, negative = inhibition) at 1uM [%]"
1,Cc1c(CN(C)C(=O)/C=C/c2ccc([N+](=O)[O-])cc2)cnn1C,-65.5
2,C=CCOc1ccccc1CN1CCC(CO)(CCOc2ccccc2)CC1,-61.4
3,Br.CCn1c(=N)n(CC(=O)c2ccc(OC)cc2)c2ccccc21,-0.629
4,C=CCSc1nnc(Cn2c(=O)sc3ccccc32)n1C,-6.54
5,COc1cc(C(=O)Nc2cccc(-c3nc4cc(C)ccc4o3)c2)cc(OC)c1OC,10.6
6,Cc1cccc(OCC(=O)Nc2ccc3c(c2)nc(CCN2CCC(C)CC2)n3C)c1,-47.9
7,COc1ccc(-c2cc3ccc(OCC(=O)NCC4CCC(C(=O)O)CC4)cc3oc2=O)cc1 (stereo not drawn),5.49
8,O=[N+]([O-])c1ccc(C2=CSC3=NCCN23)cc1,-0.955
9,CCOCCCNc1nc2nc3ccc(C)cn3c(=O)c2cc1C(=O)NCC1CCCO1 (stereo not drawn),-76
10,COC(=O)c1ccccc1NC(=O)CN1CCOCC1,5.34
11,Fc1ccc(CN2CCCCCCC2)c(F)c1,14.2
12,CCCN(CCC)CCCNC(=O)C1CCN(S(=O)(=O)c2cccc3nsnc23)CC1,12.5
13,CCCn1c2ccccc2c2cnn(CC(=O)NCCOC)c(=O)c21,6.19
14,O=C(COc1ncnc2cc([N+](=O)[O-])ccc12)N(CCc1ccccc1)Cc1ccccc1,18.9
15,O=C(NCCCn1ccnc1)/C(=C/c1ccco1)NC(=O)c1ccco1,-10.2
16,COc1cccc(OCC(O)CN2CCC(C)CC2)c1.Cl (stereo not drawn),3.42
17,CC1CCc2nc3ccccc3c(C(=O)OCC(=O)NC3CCS(=O)(=O)C3)c2C1 (stereo not drawn),13

row,SMILES,"hERG current change (%, negative = inhibition) at 1uM [%]"
1,CCCCCCOC(=O)C[N+](C)(C)CCOC1CC2CCC1(C)C2(C)C.[Cl-] (stereo not drawn),-69
2,CC(C)c1ccc(N(CC(=O)Nc2ccc(S(=O)(=O)N3CCOCC3)cc2)S(C)(=O)=O)cc1,21.3
3,CCOc1cc(CN2CCC(CO)(Cc3cccc(C(F)(F)F)c3)CC2)ccc1OC,-78
4,Cc1ccc(Nc2nc(N)nc(CN3CCc4ccccc4C3)n2)cc1,-31.5
5,O=C(c1noc2c1CCCC2)N1CCN(c2ccc(F)cc2)CC1,20
6,CC(C)CCNC(=O)c1c(N)n(Cc2ccc3c(c2)OCO3)c2nc3ccccc3nc12,11.9
7,O=C(CCN1C(=O)C2C3C=CC(C3)C2C1=O)N1CCN(c2ccc(F)cc2)CC1 (stereo not drawn),-5.37
8,COc1cc(CN2CCN(c3cccc(C)c3C)CC2)cc(OC)c1O,-20.4
9,COc1ccc(C2c3ccc(O)cc3Oc3ncn(Cc4ccco4)c(=N)c32)cc1 (stereo not drawn),-43.5
10,Cc1cc(C)n(-c2nnc(N3CCN(c4ccccc4)CC3)nn2)n1,4.59
11,Cn1c(SCCCC(=O)c2ccccc2)nnc1-c1ccncc1,-24.9
12,CC(Oc1ccccc1)C(=O)N=C1SC2CS(=O)(=O)CC2N1CCc1ccccc1 (stereo not drawn),8.75
13,Cc1ccc(OCC(O)Cn2c(=N)n(Cc3ccccc3)c3ccccc32)cc1.Cl (stereo not drawn),-61
14,Fc1ccccc1NC(=S)N1CCN(C/C=C/c2ccccc2)CC1,7.89
15,CC(=O)Nc1ccc(NC(=O)C2CCN(C(=O)c3ccc([N+](=O)[O-])cc3)CC2)cc1,22.3
16,COc1ccc(-c2coc3c(C)c4oc(=O)c(CCC(=O)O)c(C)c4cc23)cc1,6.19
